High-throughput results from PubChem.
HepG2 viability: qHTS for Inhibitors of TGF-b: Cytotox Counterscreen; Potency, µM (titrated, usually from 46.1 µM), hits mostly cytotoxic; HepG2 CAGA-GFP viability, ATP luminescence, 18 h; actives 0.76% (n = 410,000)
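CellTiter-Glo luminescence gave cytotoxicity after 18 hours at 37 degrees C. The cells were HepG2 CAGA-GFP in 1% FBS DMEM, stimulated with 500 pg/mL TGF-beta after compound addition. %Activity was normalised to no-cell wells (complete cell-killing) and DMSO (no toxicity), and curves were fitted and classified.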
S2 tox: Viability Counterscreen for Primary qHTS for Inhibitors of ATXN expression; S2 cells (HEK-293 line with an ATXN2-luciferase reporter) viability, CellTiter-Fluor protease fluorescence, 24 h; Potency, µM (doses to about 56.7 µM), hits mostly cytotoxic; actives 0.49% (n = 400,000); also: nearly all actives have a fitted effect of over 40% in size
TGFb SMAD3 inh: qHTS for Inhibitors of TGF-b | Potency, µM (doses to about 46.1 µM), actives largely listed as inhibitors | actives 1.2% (n = 410,000) | HepG2 CAGA-GFP TGF-b/SMAD3 reporter, GFP fluorescence, 18 h; TGF-beta stimulated, 500 pg/mL final; also: nearly all actives have a fitted effect of over 65% in size
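Cell-based qHTS in HEPG2 carrying a CAGA-GFP Smad reporter; compounds added before 500 pg/mL final TGF-beta, 18 h incubation at 37 degrees C, GFP fluorescence quantified per cell by imaging cytometry.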
ATXN2 expr inh: Primary qHTS for Inhibitors of ATXN expression. Potency, µM (series often up to 57 µM), actives largely listed as inhibitors. AID 1745845, 2022. actives 0.72% (n = 360,000). HEK-293 ATXN2-luciferase reporter, luminescence, 24 h; also: nearly all actives have a fitted effect of over 55% in size
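qHTS (up to 57 uM final) was run with 24 h compound exposure of reporter cells at 37 °C. Each well was multiplexed: SteadyGlo luminescence measured ATXN2-luciferase expression after a fluorogenic Gly-Phe-AFC viability readout (25 uM final).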
RORg inh: qHTS for inhibitors of ROR gamma transcriptional activity. actives 5.4% (n = 310,000). Drosophila S2 Gal4-RORgamma UAS-luciferase reporter, 20 h. Nuclear receptor ROR-gamma (Mus musculus), P51450. Potency, µM (titrated, usually from 53.6 µM), actives largely listed as inhibitors. AID 2551, 2010; also: nearly all actives have a fitted effect of over 60% in size
Target sequence (P51450 whole entry, looked up, the tested form may be a part): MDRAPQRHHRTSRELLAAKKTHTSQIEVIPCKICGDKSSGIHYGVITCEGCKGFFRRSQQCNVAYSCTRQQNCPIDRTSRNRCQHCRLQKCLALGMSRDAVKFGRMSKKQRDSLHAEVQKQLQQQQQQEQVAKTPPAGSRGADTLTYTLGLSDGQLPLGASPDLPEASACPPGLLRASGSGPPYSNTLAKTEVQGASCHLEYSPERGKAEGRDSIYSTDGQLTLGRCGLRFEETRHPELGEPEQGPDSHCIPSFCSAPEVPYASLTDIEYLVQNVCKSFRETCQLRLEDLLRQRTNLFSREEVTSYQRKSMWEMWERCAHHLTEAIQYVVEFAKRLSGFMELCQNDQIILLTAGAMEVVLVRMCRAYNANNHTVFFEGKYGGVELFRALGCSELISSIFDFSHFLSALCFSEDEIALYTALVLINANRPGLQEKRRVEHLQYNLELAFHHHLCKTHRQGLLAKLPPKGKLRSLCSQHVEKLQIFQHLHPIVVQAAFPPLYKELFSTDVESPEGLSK
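In this cell-based reporter format, copper sulfate (700 uM final) drives Gal4–ROR gamma fusion expression from a metallothionein promoter in Drosophila Schneider cells; compounds preincubated 1 hr, reporter read after 20 hr at ambient temperature.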
VP16 counter: VP16 counterscreen qHTS for inhibitors of ROR gamma transcriptional activity | Drosophila S2 Gal4-VP16 UAS-luciferase, luminescence, 20 h | Potency, µM (doses to about 53.6 µM), actives largely listed as inhibitors | actives 3.5% (n = 310,000) | AID 2546, 2010;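 also: Gal4-VP16 expression switched on by copper sulfate through the metallothionein promoter; nearly all actives have a fitted effect of over 50% in size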
Of the large screens only hits and unclear results are named; the others gave an inactive call; ! = a repeat was not active. Sampled rows, rich in hits. Any-hit rate of the full collection: about 6.1%. Calls follow the shape of the dose curve; as a rule, active = well fitted curve in the direction sought with a large enough effect; inconclusive = small, poorly fitted or top-dose-only effect, or another doubt; inactive = no such curve, though single readings can be large; an effect the other way counts as inactive or inconclusive.

COc1ccc(Br)cc1CNC(=O)c1cc2n(n1)CCCN(Cc1ccc(C)cc1)C2=O	S2 tox inconclusive, TGFb SMAD3 inh inconclusive (no result: RORg inh, VP16 counter)
CC(NC(=O)CCC(=O)NCc1ccc(F)cc1)c1ccccc1 (configuration not stated)	none
Cc1[nH]c2ccccc2c1C(=O)COC(=O)c1c(-c2ccccc2Cl)noc1C	VP16 counter inconclusive
CCc1ccc(OCCNc2cc(N3CCNC(C)C3)ccc2[N+](=O)[O-])cc1 (configuration not stated)	HepG2 viability 11µM, TGFb SMAD3 inh inconclusive, ATXN2 expr inh inconclusive (no result: RORg inh, VP16 counter)
CN(C)CCNC(=O)C(c1ccccc1)c1ccccc1	none (no result: ATXN2 expr inh)
Cc1ccc(-c2cc(C(=O)n3cnc4ccccc43)c3ccccc3n2)cc1C	RORg inh 10µM, VP16 counter 12.6µM
COc1ccc(C(=O)N/N=C/c2sc3ccccc3c2O)cc1	ATXN2 expr inh inconclusive, RORg inh 2.24µM, VP16 counter 3.98µM (no result: S2 tox)
O=S(=O)(c1ccc(Cl)c(NC(=S)Nc2ccccc2N2CCOCC2)c1)N1CCOCC1	RORg inh inconclusive (no result: ATXN2 expr inh)
C/C(=N\NC(N)=O)c1cc(Cl)cc(Cl)c1O	RORg inh 0.891µM, VP16 counter 10µM
Oc1ccc(Cl)c2cccnc12	HepG2 viability 10µM, S2 tox inconclusive, TGFb SMAD3 inh 7.08µM, ATXN2 expr inh 12.6µM!, RORg inh 1.78µM, VP16 counter 3.16µM!
Cc1nc2c(-c3ccc(F)cc3)cnn2c(N)c1-c1ccccc1	S2 tox inconclusive, TGFb SMAD3 inh inconclusive, ATXN2 expr inh inconclusive, RORg inh 0.045µM, VP16 counter inconclusive
Cc1ccc(S(=O)(=O)NCC(=O)NCc2ccncc2)cc1	none
C(=C\c1nc2ccccc2o1)/c1ccc2c(c1)OCO2	none (no result: S2 tox, ATXN2 expr inh, RORg inh, VP16 counter)
S=c1[nH]c2ccccc2n1CCOc1ccccc1	TGFb SMAD3 inh inconclusive, VP16 counter 2.8µM
CCOC(=O)c1[nH]c(C)c(C(=O)OCC(=O)NCc2ccc(OC)c(OC)c2)c1C	none (no result: ATXN2 expr inh, RORg inh, VP16 counter)
C[C@@H]1CCO[C@H]2Cn3cc(C(=O)NCc4ccc(F)cc4F)c(=O)c(O)c3C(=O)N12	none (no result: HepG2 viability, S2 tox, TGFb SMAD3 inh, RORg inh, VP16 counter)
Cc1ccn2c(NCc3ccccc3)c(-c3cccc(SC4CCCCC4)c3)nc2c1	S2 tox inconclusive, TGFb SMAD3 inh 13µM, ATXN2 expr inh inconclusive (no result: RORg inh, VP16 counter)
COc1ccc(NC(=S)NNC(=O)CNc2ccc(Cl)cc2)cc1	TGFb SMAD3 inh inconclusive, RORg inh 5.6µM, VP16 counter 7.9µM
COc1ccc(-c2nn3c(=O)cc(CN4CCN(C(=O)c5ccc(C(C)(C)C)cc5)CC4)nc3s2)cc1	none (no result: RORg inh, VP16 counter)
Cc1nc(-c2ccccc2)cc(=O)[nH]1	S2 tox inconclusive, TGFb SMAD3 inh inconclusive
NC(=O)c1sc2cc(C(F)(F)F)cnc2c1-c1ccccc1	none
CN(C)CC/C=C1\c2ccc(F)cc2Sc2cc(F)c(Cl)cc21	HepG2 viability 18µM, S2 tox inconclusive, TGFb SMAD3 inh inconclusive (no result: ATXN2 expr inh, RORg inh, VP16 counter)
CO[C@@H]1COC(=O)[C@H](C)NC(=O)C/C=C\[C@@H](C)[C@H](OC)COC(=O)[C@H](C)NC(=O)C/C=C\[C@H]1C	none (no result: HepG2 viability, S2 tox, TGFb SMAD3 inh, ATXN2 expr inh)
O=C(N/N=C/c1ccccn1)c1cccc([N+](=O)[O-])c1	ATXN2 expr inh inconclusive, RORg inh 4.47µM, VP16 counter 12.6µM
CCn1c(COc2ccccc2C)nc2ccccc21	RORg inh inconclusive, VP16 counter inconclusive
Cc1nn(C)cc1[C@@H]1C[C@H]2CN(Cc3cccc(Cl)c3)C(=O)[C@]23CCCN13	none
O=C(Nc1cccc(S(=O)(=O)N2CCCC2)c1)c1ccc2c(=O)n3c(nc2c1)CCCCC3	TGFb SMAD3 inh inconclusive, ATXN2 expr inh inconclusive
CCc1nc2ccc(C(=O)Nc3cc(-c4ccccc4)ccc3OC)cn2c1N(C)CCCc1ccccc1	none (no result: RORg inh, VP16 counter)
COc1ccccc1/C=N/Nc1cc(C)nc(N2CCOCC2)n1	none (no result: ATXN2 expr inh)
O=C(NC(=S)Nc1ccc(N2CCOCC2)cc1)c1cccc(Cl)c1Cl	RORg inh 3.2µM, VP16 counter 5µM
CC1(C)S/C(=N/N=C/c2ccco2)NC1=O	RORg inh 12.6µM, VP16 counter 7.94µM
O=C(NC(=S)NCCN1CCOCC1)c1ccccc1	RORg inh inconclusive
COc1ccc(OC)c2sc(NNC(=O)C3COc4ccccc4O3)nc12 (configuration not stated)	RORg inh inconclusive
CC1S/C(=N/N=C/c2ccco2)NC1=O (configuration not stated)	TGFb SMAD3 inh inconclusive, RORg inh 11.2µM, VP16 counter inconclusive
COc1ccc(C=CC(=O)c2ccc([N+](=O)[O-])cc2)cc1	none (no result: RORg inh, VP16 counter)
CN1CCN(C(=S)NC(=O)c2ccc(-c3ccccc3)cc2)CC1	TGFb SMAD3 inh inconclusive, RORg inh 0.089µM, VP16 counter 0.56µM
CNC(=S)N/N=C1\C(=O)c2cccc3cccc1c23	S2 tox inconclusive, TGFb SMAD3 inh inconclusive, RORg inh 0.501µM, VP16 counter 2.51µM
Oc1ccc(F)c2cccnc12	TGFb SMAD3 inh inconclusive, RORg inh 2.82µM, VP16 counter 4.47µM
CCc1nnc(NC(=O)CSc2nnc(-c3ccccc3NC(=O)c3ccccc3)o2)s1	RORg inh 2.2µM, VP16 counter 3.5µM
O=C(CSC(=S)N1CCCCC1)Nc1nc(-c2ccccc2)c(-c2ccccc2)o1	RORg inh 5.62µM, VP16 counter inconclusive
Cc1sccc1/C=N/NC(=O)c1cccc2ccccc12	RORg inh 11.2µM, VP16 counter inconclusive
O=C(CNc1ccc(Cl)cc1)NNC(=S)NCc1ccccc1	TGFb SMAD3 inh inconclusive, RORg inh 10µM, VP16 counter inconclusive
CC(C)c1cnc2c(c1SCC(=O)N1CCCCC1)c(=O)n(C)c(=O)n2C	none (no result: S2 tox, ATXN2 expr inh, RORg inh, VP16 counter)
CCN(CC)/[N+]([O-])=N/OCOC(=O)c1ccccc1OC(C)=O	none (no result: S2 tox, ATXN2 expr inh, RORg inh, VP16 counter)
Cc1nn(C)cc1-c1n[nH]c(=S)n1-c1ccc(F)cc1	TGFb SMAD3 inh inconclusive, RORg inh inconclusive
COC(=O)CSc1nnc2n(-c3ccc(OC)cc3)c(=O)c3c4c(sc3n12)CCCCC4	none
